# Cruzain noTriton: cruzain (T. cruzi) inhibition without detergent | purified cruzain, Z-FR-AMC fluorescence, no detergent | Potency, µM, inactives show max response, negative = inhibition, usual class: inhibitors | actives 2.3% (n = 200,000) | P25779;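 also: plate controls were enzyme without inhibitor for no effect and buffer without enzyme for full effect; nearly all actives have a fitted effect of over 40% in size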
# Target sequence (P25779 123-467 limits assumed): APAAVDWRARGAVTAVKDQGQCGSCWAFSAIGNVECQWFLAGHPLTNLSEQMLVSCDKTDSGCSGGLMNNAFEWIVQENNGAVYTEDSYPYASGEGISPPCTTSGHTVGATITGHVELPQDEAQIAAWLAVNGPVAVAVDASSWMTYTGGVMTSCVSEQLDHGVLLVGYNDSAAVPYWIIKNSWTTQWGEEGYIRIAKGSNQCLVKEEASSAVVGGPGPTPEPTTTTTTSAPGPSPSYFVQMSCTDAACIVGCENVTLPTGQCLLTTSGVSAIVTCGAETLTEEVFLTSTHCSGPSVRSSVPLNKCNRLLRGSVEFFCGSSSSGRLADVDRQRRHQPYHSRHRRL
#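 Detergent-free condition (0.00005% Triton X-100) in acetate buffer pH 5.5 with DTT. 1.5 nM enzyme and compound were pre-mixed 15 min, then 2 uM Z-FR-AMC substrate added; reaction progress from fluorescence change between first and third reads (60 s).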
# Cruzain inh Det: cruzain (T. cruzi) inhibition with detergent; P25779; purified cruzain, Z-FR-AMC fluorescence, 0.01% Triton; Potency, µM, inactives show max response, negative = inhibition, actives largely listed as inhibitors; actives 0.43% (n = 200,000); AID 1478;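 also: plate controls were neutral wells for no effect and buffer without enzyme for full effect; nearly all actives have a fitted effect of over 40% in size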
#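 Enzyme 1.5 nM, Z-FR-AMC 2 uM, NaOAc 100 mM pH 5.5, DTT 5 mM, Triton X-100 0.01%; 15 min RT compound preincubation; kinetic ex360/em450, 60 s delta.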
# * marks the source's active call; other numbers are inactive results; ? = inconclusive. Sampled rows, rich in hits. Any-hit rate of the full collection: about 2.4%. Calls follow the shape of the dose curve; as a rule, active = well fitted curve in the direction sought with a large enough effect; inconclusive = small, poorly fitted or top-dose-only effect, or another doubt; inactive = no such curve, though single readings can be large; an effect the other way counts as inactive or inconclusive. Potency is read from the fitted curve at half-maximal effect.
SMILES,Cruzain noTriton,Cruzain inh Det
Clc1cccc(/C=N\Nc2nccs2)c1,16µM*,25µM*
Cc1c(C(=O)Nc2nnc(SCc3ccccc3Cl)s2)cccc1[N+](=O)[O-],?,3%
O=C(NCCCCc1ccccc1)C12CN(Cc3ccccc3)CC1C(c1cccc([N+](=O)[O-])c1)=NO2 (configuration not stated),7%,4%
COc1ccc(/C=N/NC(=O)CCSc2nc3ccccc3s2)cc1OC,?,-10%
N#C/C(=C\c1ccc(-c2ccc([N+](=O)[O-])cc2Br)o1)C(=O)N1CCN(c2ccccc2)CC1,13µM*,-4%
O=S(=O)(Nc1ccc2c(c1)nc1n2CCN(Cc2ccccc2)C1)c1ccc(Cl)cc1,25µM*,-3%
CCc1ccc(NC(=O)CSc2nc3c(sc4ccccc43)c(=O)n2CCN(CC)CC)cc1,5%,-2%
COc1ccc(C(=O)Nc2ccc(-c3cc4ccccc4oc3=O)c(C)c2)cc1OC,?,-2%
CCCN(CCC)c1nc(N)c(C#N)c(CC#N)c1C#N,-15%,-6%
C=C1C(C2(C)C=CC(=O)C(C)(C)C2CC(=O)OC)CC[C@@]2(C)C(c3ccoc3)OC(=O)C3OC132 (some centres not stated),5%,-1%
Cc1cc2ccccn2c1C(C[N+](=O)[O-])c1ccc(N(C)C)cc1 (configuration not stated),25µM*,-10%
Cc1c(NC(=O)C(C)OC(=O)c2cccs2)c(=O)n(-c2ccccc2)n1C (configuration not stated),-7%,-1%
O=C(Cn1c(=O)c2cccn2c2ccccc21)NCCc1ccccc1,16µM*,-5%
COc1cc2c(cc1NC(=O)CSc1nc3cc(Cl)ccc3s1)oc1ccccc12,7.9µM*,-3%
CCOc1ccccc1N(C)C(=O)c1cc(S(=O)(=O)NCCc2ccc(Cl)cc2)ccc1F,0%,0%
CC(=O)c1cccc(NC(=O)C(OC(=O)/C=C/c2ccc3c(c2)OCO3)c2ccccc2)c1 (configuration not stated),10µM*,2%
CCN(CC)c1ccc([N+](=O)[O-])cc1/C=N/NC(=O)CC#N,-17%,-6%
COc1ccc(C2C(=O)c3ccccc3C2=Nc2ccc(Br)cc2)cc1 (configuration not stated),-8%,2%
O=C(NC1CCCC1)c1ccc(CSc2nc3ccncc3n2Cc2ccccc2F)cc1,3%,-7%
Cc1ccc(SCC(=O)Nc2ccc3oc(-c4ccc(F)cc4)nc3c2)cc1,11%,-5%
CC(=O)Nc1ccc(-c2cc(-c3ccccc3)nc(-c3ccccc3)n2)cc1,?,-3%
CC1(C)CC(=O)C2=C(C1)OC(N)=C(C#N)C2c1cccc(OC(=O)c2ccco2)c1 (configuration not stated),-7%,-13%
O=C(NCc1ccco1)c1cc([N+](=O)[O-])ccc1N1CCCCC1,-19%,-13%
COc1cc(/C=C(\C#N)c2nc3ccccc3[nH]2)cc(Cl)c1OCc1ccccc1Cl,10µM*,0%
CCc1ccc(N2C(=O)CS(=O)(=O)C23C(=O)N(Cc2ccccc2)c2ccccc23)cc1 (configuration not stated),2.5µM*,-4%
SMILES,Cruzain noTriton,Cruzain inh Det
CCc1ccc(/C=N/NC(=O)c2cc(-c3ccccc3OC)nc3ccccc23)s1,-27%,-8%
CC1=C(c2ccc(C)c(C)c2)S(=O)(=O)N(Cc2ccc(C(=O)NCc3ccccc3F)cc2)C1=O,25µM*,-3%
C#CCOCCOCCOCCNc1nc(N2CCN(C(=O)Cn3cc(CCCN=C(N)N)nn3)CC2)nc(N2CCN(C(=O)[C@H](C(C)C)n3cc(CCO)nn3)CC2)n1,6%,0%
O=C(Cn1c(SCc2cccc(F)c2)nc2ccncc21)Nc1ccc(Cl)cc1F,7%,-20%
CC1CCN(c2ccc(NC(=S)NC(=O)c3ccc(-c4cccc([N+](=O)[O-])c4)o3)cc2)CC1,?,0%
O=c1oc2c(CN3CCOCC3)c(O)ccc2cc1-c1ccccc1,?,-28%
Cc1cccc(C)c1NC(=O)c1nc(S(C)(=O)=O)ncc1N(Cc1ccc(C(C)(C)C)cc1)Cc1ccco1,-21%,-2%
CC1Cc2ccccc2N1C(=O)COC(=O)Cn1nnc(-c2ccccc2)n1 (configuration not stated),-10%,1%
CCc1ccc(N2C(=O)NC(=O)/C(=C\c3cccn3CCOc3ccc(C(C)C)cc3)C2=O)cc1,10µM*,-1%
COc1cc2nc(Nc3cccc(C)c3)nc(N)c2cc1OC,3%,?
CN(C)c1ccc(C(=S)N2CCCCCC2)cc1,6.3µM*,14µM*
C#CCSc1nc2[nH]ncc2c(=O)[nH]1,9%,1%
N/C(Cc1ccc(Cl)cc1)=N\OC(=O)c1ccccc1,7%,1%
COc1ccc(-c2cn3cc(Cl)ccc3n2)cc1OC,-22%,-24%
CCN1CCCC1CN(Cc1cc2cc(C)cc(C)c2[nH]c1=O)C(=O)Nc1ccccc1OC (configuration not stated),-2%,1%
CN(Cc1ccccc1)C(=O)COC(=O)C1=NNC(=O)CC1,-5%,3%
CC1=NN(c2nc(-c3ccc(Cl)cc3)cs2)C(=O)C1,7.9µM*,-19%
Cc1ccccc1OCC(=O)Nc1ccc(N2CCN(S(C)(=O)=O)CC2)cc1,?,8%
Cc1cc(C)cc(NC(=S)NCc2ccc3[nH]c4c(c3c2)CCCC4)c1,32µM*,-1%
c1csc(Cc2nn3c(-c4n[nH]c5c4CCC5)nnc3s2)c1,?,-4%
CCS(=O)(=O)N1CCC(C(=O)NCc2ccc(F)cc2Cl)CC1,-18%,-3%
CCOC(=O)c1c(NC(=S)NC)sc2c1CC(C)(C)SC2,-24%,-26%
CNc1nnc(CSc2nc(C)cc(C)n2)s1,-1%,-6%
CC(C)(C)c1nnc(NC(=O)c2cc(-c3ccccc3)nc3ccccc23)s1,-28%,-3%
COc1ccc(CNC(=O)C(C)Sc2nc(-c3ccccc3)cc(C(F)(F)F)n2)cc1 (configuration not stated),4%,-1%
SMILES,Cruzain noTriton,Cruzain inh Det
CCOC(=O)c1ccc(N2C(=O)c3[nH]nc(-c4ccccc4)c3C2c2ccc(CC)cc2)cc1 (configuration not stated),13µM*,-4%
Cc1nnsc1C(=O)Nc1ccccc1,-2%,-4%
O=[N+]([O-])c1cccc(Cl)c1NCCNc1ncc(C(F)(F)F)cc1Cl,4%,-10%
COc1ccc(C(=O)Nc2ccc(NC(=O)c3cccs3)cc2)cc1Cl,7.9µM*,3%
CCn1c(SCc2nc3scc(-c4ccccc4)c3c(=O)[nH]2)nnc1-c1cccs1,-26%,-4%
CCOP(=O)(OCC)C(C#N)=C1SCN(c2ccc(Cl)cc2)CS1,13µM*,-9%
O=C(N/N=C\c1ccc(CNS(=O)(=O)c2ccc(Cl)cc2)o1)C(=O)Nc1ccc(Oc2ccccc2)cc1,7.9µM*,-1%
Cc1ccc(SCc2ccc(C(=O)Nc3cc([N+](=O)[O-])ccc3C)cc2)cc1,-7%,0%
CCCCn1c2ccccc2c2nnc(SCC(=O)Nc3ccc(NC(C)=O)cc3)nc21,20µM*,?
Cc1ccc(S(=O)(=O)n2ccc(-c3ccc(OCc4c(F)cccc4Cl)cc3)n2)cc1,32µM*,2%
CC(C)OC(=O)/C(C#N)=C/c1cn(Cc2ccccc2)c2ccccc12,-1%,-7%
Cc1ccc(OCC(=O)NC(=S)Nc2ccc(Br)c(C)n2)cc1,16µM*,4%

# Bioassay records as filed in PubChem BioAssay.
